Source: PubChem BioAssay
EWS-Fli inh: EWS/Fli-driven NR0B1 reporter inhibitors, primary screen, A673 cells, NR0B1 luciferase, luminescence, MLPCN library; viability-normalised; inhibition, % at 12.6 µM; AID 651661, 2012; 350,000 tested, 0.67% active;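 active means mean inhibition of at least 50% after viability correction, with every replicate also passing that limit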;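 further: firefly luciferase signal divided by Alamar Blue viability fluorescence both relative to DMSO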
PAX8 inh HTS: inhibitors of PAX8-driven TPO luciferase reporter, primary screen, RMG-I cells, single concentration. SteadyGlo, 24 h. inhibition, % at 12.6 µM. 360,000 tested, 1.2% active;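 active means mean replicate inhibition at least 60% with every replicate also reaching 60%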;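 further: luciferase light reporting Pax8 driven TPO promoter activity; plate controls were median of neutral control wells for no effect and mitoxantrone controls for full effect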
MITF TRPM1 HTS: activators of MITF-driven TRPM1 promoter reporter, primary screen, cell-based, SK-MEL-5, luciferase, single point; SK-MEL-5 TRPM1-promoter luciferase, 24 h; % of positive control, neutral wells = 0; activation, % at 12.5 µM; 300,000 tested, 0.75% active;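 active means mean activation of at least 80% with every replicate also reaching 80%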;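 further: 0% = neutral control wells and 100% = parthenolide positive control wells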
MITF TRPM1 inh: inhibitors of MITF-dependent TRPM1 promoter reporter, primary screen, cell-based, SK-MEL-5, single point, luciferase; inhibition, % at 12.5 µM; 330,000 tested, 0.83% active; SK-MEL-5 TRPM1 promoter luciferase, 24 h; AID 488899, 2010;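 active means mean inhibition across replicates of 60% or more, whatever share of single replicates reaches that level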
Wnt bcat act: Wnt/beta-catenin pathway activators, primary screen, cell-based, plate reader, single point | Wnt/beta-catenin reporter cell assay, activator | activation, % at 9.35 µM | 300,000 tested, 1.2% active | AID 743398, 2014; in the data active means activation above about 30%, passing the limit was not always enough;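 further: 0% = neutral control wells and 100% = positive control wells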
esBAF inh: Bmi1 luciferase reporter increase in mESCs, primary screen, esBAF inhibitor project, mouse ES cells, Bmi1 luciferase knock-in, single point. 24 h; 100% = twice the neutral-well signal. reporter increase, % at 12.5 µM. 350,000 tested, 2% active; in the data active means activation above about 40%;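 further: 0% = median of the plate's neutral control wells and 100% = double that signal; a rise in the Bmi1 reporter signal indicates esBAF inhibition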
Numbers without * were called inactive; ? = inconclusive; · = not tested or not shown; ! = a repeat was not active. Sampled rows, rich in hits. Any-hit rate of the full collection: about 4%.

SMILES	EWS-Fli inh	PAX8 inh HTS	MITF TRPM1 HTS	MITF TRPM1 inh	Wnt bcat act	esBAF inh
CN(C)c1ccnc2sc3c(SCc4ccc(Cl)cc4)ncnc3c12	·	-2.3	90.8*	-86.2	·	·
CCOc1cccc(C(=O)Nc2cccc(C(C)=O)c2)c1	·	-104.9	9.5	-7.1	14.9	-9.1
Cc1ccc(Sc2ncccc2O)cc1	-6.5	-44.9	19.7	-17.9	68.8*	·
CC(=O)c1cccc(-c2csc3ncnc(Sc4nnnn4C)c23)c1	-2.2	113.7*	·	·	-8.6	16.3
C[C@H](CO)N1C[C@H](C)[C@H](CN(C)CC2CCOCC2)Oc2cc(C#CC3CC3)ccc2S1(=O)=O	-7.3	·	·	·	·	2.1
CCCN1C[C@@H](C)[C@H](OC)CN(C)C(=O)c2ccc(NC(=O)c3cnccn3)cc2OC[C@@H]1C	-0.8	-11.3	·	·	·	-4.8
COc1ccc(C(=O)O/N=C(\N)c2ccccc2)c(OC)c1	71.3*	34.8	-35.1	35.0	-15.2	·
FC(F)(F)c1cc(-c2ccccc2)nc(N2CCCCC2)n1	·	·	4.7	0.3	-0.5	-3.3
O=S(=O)(NCC1COc2ccccc2O1)c1ccc2ccccc2c1 (stereo unspecified)	·	2.1	-3.9	4.5	-2.1	·
O=C(COc1ccc(C(=O)c2ccccc2)cc1)NC1CCCCCC1	·	7.8	-8.0	9.5	48.6*	·
Cc1ccc(C(=O)COC(=O)c2cc(=O)[nH]c3ccccc23)cc1C	-8.9	-19.3	50.4	-52.6	7.2	88.2*
O=C(Nc1nc2c(s1)CCCC2)c1ccc(N2C(=O)CCC2=O)cc1	·	-157.2	36.6	-32.2	-1.5	43.6*
Cn1c(NCc2ccc3occc3c2)nc2cc(-c3cccc(C(F)(F)F)c3)sc2c1=O	14.1	3.2	·	·	-4.0	0.3
CC(=O)Nc1cccc(NC(=O)c2ccc(C(=O)Nc3cccc(NC(C)=O)c3)nc2)c1	-31.1	4.3	-3.8	2.7	29.8	·
CN(C)CCNc1ccc2ncn3c4ccc(O)cc4c(=O)c1c23	-6.2	63.8*	-82.3	83.3*	3.4	·
CCC(=O)Nc1ccc2c(c1)OC[C@H](C)N(CCc1ccccc1)C[C@H](C)[C@@H](OC)CN(C)C2=O	1.8	·	·	·	·	·
Cc1c(C(=O)NC2CCCCC2)oc2ccc(F)cc12	-50.6	-139.4	37.2	-37.5	18.0	42.6*
Cc1ccc2cc(CCNC(=O)c3ccco3)c(=O)[nH]c2c1C	-68.7	-186.8	104.0*	-102.2	?	-28.9
CC(C)(C)NCC(=O)N/N=C/c1ccc(OCc2ccccc2)cc1	-39.9	-45.3	86.7*	-85.3	-1.7	·
Cc1cccc(CSc2cn(CC(=O)N3CCOCC3)c3ccccc23)c1	-124.7	56.2	7.0	-8.2	16.5	83.6*
CN1C(=O)c2cc(NC(=O)c3cccs3)ccc2OC[C@@H]2O[C@H](CC(=O)O)CC[C@@H]21	-3.3	4.6	·	·	·	2.3
O=C1c2ccccc2C(=O)N1CCSc1nncs1	·	·	12.9	-5.9	·	4.0
Cn1cnc(S(=O)(=O)N2CCCCC2c2cc(C(=O)Nc3ccc(F)c(Cl)c3)no2)c1 (stereo unspecified)	-75.0	-78.0	·	·	2.5	44.7*
C/C(=N/OCO/N=C(\C)c1ccccc1)c1ccccc1	-40.6	11.8	-7.7	9.9	3.1	·
COc1cccc(-c2ccc(CC[C@H]3O[C@H]4CC[C@H](CO)O[C@H]4C[C@@H]3NC(=O)CN(C)C)cc2)c1	-14.4	4.8	·	·	·	·
SMILES	EWS-Fli inh	PAX8 inh HTS	MITF TRPM1 HTS	MITF TRPM1 inh	Wnt bcat act	esBAF inh
C=CCn1c(SCc2ccccc2)nc2scc(-c3ccc(C)o3)c2c1=O	·	·	-1.8	2.9	·	3.5
CCN1[C@@H]2c3ccc(C4=CCCCC4)c(=O)n3C[C@H]1[C@H](CO)[C@H]2C(=O)NCCOC	-11.7	·	·	·	·	-2.0
COc1ccc(/C(N)=N/OC(=O)C2CCCCC2)cc1	-76.1	-264.1	47.2	-43.3	39.6*	60.7*
COc1ccc(C(=O)NNC2=Nc3cccc4cccc2c34)cc1	16.4	22.3	10.2	-9.6	-1.0	·
O=C(Cc1ccc(Cl)cc1)Nc1ccc(NC(=O)c2cccs2)cc1	-3.3	-21.3	15.3	-12.1	-3.8	·
c1ccc(CSc2ncn(-c3ccccc3)n2)cc1	·	·	75.5	-79.5	·	45.3*
Cc1ccccc1S(=O)(=O)NCC[C@@H]1CC[C@@H](NC(=O)C2CCCCC2)[C@H](CO)O1	5.2	3.7	·	·	·	3.3
C[C@@H]1CN([C@H](C)CO)C(=O)c2cccc(NC(=O)CCCCCC(=O)Nc3ccccc3N)c2O[C@@H]1CN(C)Cc1ccc(Oc2ccccc2)cc1	16.1	30.5	·	·	·	·
COCCNC(=O)C[C@H]1C[C@@H]2c3cc(NC(=O)Nc4ccccc4F)ccc3O[C@@H]2[C@@H](CO)O1	-5.1	1.6	·	·	·	0.1
CC1=NN(c2ccccc2)C(=O)C1N=Nc1ccccc1 (stereo unspecified)	-15.6	-96.6	22.0	-17.0	56.6*	·
CCC(=O)Nc1cc(NC(=O)CSc2ncc(-c3ccc(F)cc3)n2Cc2ccco2)ccc1C	·	-181.4	78.2	-73.5	37.8*	·
CCCCCCN1C=CC(=C2C(=O)c3ccccc3C2=O)C=C1	79.3*	67.1*	-78.6	79.7*	-3.7	-78.5
CCOC(=O)C1=CN(Cc2cccc(-c3cccnc3)c2)S(=O)(=O)N(CC)C1C (stereo unspecified)	-23.0	-14.2	4.0	-2.7	-0.9	17.5
CC(C(=O)O)c1ccc(N2Cc3ccccc3C2=O)cc1 (stereo unspecified)	50.8*	41.7	-12.6	12.5	-2.9	-41.9
Cc1ccc(C(=O)Nc2nc3ccc(S(C)(=O)=O)cc3s2)o1	·	-93.4	·	-24.3	53.3*	36.0
CC(=O)c1cccc(NC(=O)NC2CCCCC2)c1	-19.0	·	27.2	-19.3	0.7	22.0
C/C=C/c1ccc([C@H]2[C@@H](CN(C)C(=O)C3CC3)N(C(=O)CC)[C@H]2CO)cc1	-6.6	7.3	·	·	·	0.4
C[C@H]1CN([C@@H](C)CO)C(=O)c2cc(NS(=O)(=O)c3ccc(Cl)cc3)ccc2O[C@H]1CN(C)C	1.0	-10.1	·	·	·	-6.6
Cc1cccc(-c2nc(CS(=O)CC(=O)NC3CCCC3)c(C)o2)c1 (stereo unspecified)	15.8	-10.2	·	·	0.3	17.3
Cc1nonc1NC(=O)c1oc2ccc(F)cc2c1C	·	-7.5	12.4	-6.6	1.3	19.3
